Each structure is given as a SMILES string. The panel holds about 83,000 compounds, 20% with a hit somewhere; the sample as a whole holds those more often.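 Note: values are percent growth. 100 is the growth of untreated cells, values between 100 and 0 indicate rising inhibition; between -100 and 0 indicates cell death.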 Unmarked numbers belong to inactive results. Calls of active or inactive are those of the source. Rule for the calls: active = growth percent below 10; inactive = the rest.

Some test systems named below: SR leukemia; RPMI-8226 leukemia; OVCAR-8 ovarian; OVCAR-5 ovarian; OVCAR-4 ovarian; SK-OV-3 ovarian; IGROV1 ovarian; OVCAR-3 ovarian; NCI/ADR-RES ovarian; HS 578T breast.
Holding throughout (experiment): NCI-60 one-dose screen, 48 h (100 = growth as untreated, 0 = no growth, -100 = all killed)
What all share (settings): 10 µM unless noted

In the case of `CCCOC(=O)c1nc(N(CC2CCCCC2)C(=O)NC)sc1/N=C/c1ccccc1`, the growth in the assay with SR leukemia was -17.2% (active); with RPMI-8226 leukemia, -48.2% (active); in the assay on OVCAR-8 ovarian, 29%; with OVCAR-5 ovarian, 40%; in the assay on OVCAR-4 ovarian it was 35.1%; with SK-OV-3 ovarian it was 24.7%. For the same molecule, the figures for the growth with IGROV1 ovarian, with OVCAR-3 ovarian and with NCI/ADR-RES ovarian were 19.4%, 4.38% (active) and -14% (active), respectively.

Regarding `CC(=O)N1CC(=O)NC1=S`, the growth is 91.8% in the assay with SR leukemia; 101% with RPMI-8226 leukemia; 103% in the assay with OVCAR-8 ovarian; 97.1% in the assay with OVCAR-5 ovarian; 96.5% in the assay on OVCAR-4 ovarian; 105% in the assay on IGROV1 ovarian. Moreover, the figures for the growth in the assay on OVCAR-3 ovarian, with HS 578T breast and with NCI/ADR-RES ovarian were 110%, 102% and 104%, respectively.

As to `O=C(CCl)N(c1ccccc1)c1ccccc1`, the growth in the assay with SR leukemia is 101%; in the assay on RPMI-8226 leukemia, 109%; with OVCAR-8 ovarian, 96.3%; in the assay on OVCAR-5 ovarian it was 117%; in the assay with OVCAR-4 ovarian, 111%; with IGROV1 ovarian it was 115%. Besides, the growth is 109% in the assay with OVCAR-3 ovarian, 102% in the assay with HS 578T breast and 108% with NCI/ADR-RES ovarian.

As to `COC(=O)c1ccc(=O)c2nc3/c(=C/O)c(O)cc(=O)c3[nH]c12`, the growth in the assay with SR leukemia was -11.4% (active); with RPMI-8226 leukemia, 51.1%; with OVCAR-8 ovarian, 12.2%; with OVCAR-5 ovarian it was 54.7%; in the assay on OVCAR-4 ovarian, 47.4%; with IGROV1 ovarian, -61.2% (active). Moreover, the growth with OVCAR-3 ovarian is -4.24% (active); with HS 578T breast, -10.3% (active); with NCI/ADR-RES ovarian it was 11%.

`CCCCCCCCCCCCSC(=N)N`: the growth with SR leukemia is -32.1% (active); in the assay with RPMI-8226 leukemia, -42.2% (active); in the assay with OVCAR-8 ovarian, -60.6% (active); in the assay on OVCAR-5 ovarian, 37.4%; in the assay with OVCAR-4 ovarian, 33.1%; with IGROV1 ovarian, -15.2% (active). Besides, the growth in the assay with OVCAR-3 ovarian was 14.4%; in the assay with HS 578T breast, 92.1%; in the assay with NCI/ADR-RES ovarian, 35.6%.

As for `O=C1C(=O)c2cc([N+](=O)[O-])ccc2-c2ccccc21`, the growth in the assay on SR leukemia is -7.48% (active); with RPMI-8226 leukemia it was -42.1% (active); in the assay with OVCAR-8 ovarian, -58.6% (active); in the assay with OVCAR-5 ovarian, -79.2% (active); in the assay with OVCAR-4 ovarian, -97.6% (active); with SK-OV-3 ovarian it was 55.7%. Further, the growth with IGROV1 ovarian is -72.5% (active); in the assay with OVCAR-3 ovarian it was -94% (active); with NCI/ADR-RES ovarian, -74.2% (active).

With `O=C(Nc1ccc(Cl)c(Cl)c1)OCc1ccco1`, the growth in the assay with SR leukemia was 25.7%; with RPMI-8226 leukemia, 51.3%; with OVCAR-8 ovarian, 47.1%; in the assay on OVCAR-5 ovarian, 76.5%; with OVCAR-4 ovarian, 64%; with IGROV1 ovarian, 52.7%. In addition, the growth is 47% in the assay on OVCAR-3 ovarian, 20.5% in the assay on HS 578T breast and 34.4% in the assay with NCI/ADR-RES ovarian.

`COC(=O)c1cc([N+](=O)[O-])cc([N+](=O)[O-])c1Cl`: the growth in the assay with SR leukemia was 30.9%; in the assay on RPMI-8226 leukemia, 87.1%; in the assay on OVCAR-8 ovarian it was 76.1%; in the assay with OVCAR-5 ovarian it was 97.9%; with OVCAR-4 ovarian it was 61%; with SK-OV-3 ovarian, 102%. Further, the values for the growth with IGROV1 ovarian, with OVCAR-3 ovarian and in the assay on NCI/ADR-RES ovarian were 95.7%, -44.7% (active) and 99.1%, respectively.

For `CC12CCC(O)CC1=CCC1C2CCC2(C)C3=NN=CC3CC12` (stereo not given), the growth is 60.1% with SR leukemia; 96.5% in the assay on RPMI-8226 leukemia; 107% in the assay with OVCAR-8 ovarian; 106% in the assay on OVCAR-5 ovarian; 107% in the assay with OVCAR-4 ovarian; 115% in the assay with SK-OV-3 ovarian. Also, the results for the growth in the assay on OVCAR-3 ovarian, in the assay on HS 578T breast and in the assay on NCI/ADR-RES ovarian were 116%, 95.6% and 98.6%, respectively.

Turning to `Nc1nc(-c2ccccc2)nc(N)c1N=O`, the growth in the assay on SR leukemia was 27.4%; in the assay on RPMI-8226 leukemia it was 41%; in the assay on OVCAR-8 ovarian, 54.3%; in the assay on OVCAR-5 ovarian it was 96.9%; in the assay with OVCAR-4 ovarian, 83.9%; in the assay on IGROV1 ovarian, 68.6%. Further, the growth was 27.7% in the assay with OVCAR-3 ovarian, 65% in the assay on HS 578T breast and 78.5% with NCI/ADR-RES ovarian.

For `CC1(C)OCC(COC(c2ccccc2)(c2ccccc2)c2ccccc2)O1` (stereo not given), the growth was 93.6% in the assay on SR leukemia; 105% in the assay with RPMI-8226 leukemia; 98.4% with OVCAR-8 ovarian; 98.1% in the assay on OVCAR-5 ovarian; 96% in the assay on OVCAR-4 ovarian; 108% in the assay on IGROV1 ovarian. Also, the growth was 102% with OVCAR-3 ovarian, 103% in the assay on HS 578T breast and 103% with NCI/ADR-RES ovarian.

Regarding `COc1cc(-c2ccc(-[n+]3nc(-c4ccc([N+](=O)[O-])cc4)nn3-c3ccc([N+](=O)[O-])cc3)c(OC)c2)ccc1-[n+]1nc(-c2ccc([N+](=O)[O-])cc2)nn1-c1ccc([N+](=O)[O-])cc1`, the growth with SR leukemia was 40.2%; in the assay with RPMI-8226 leukemia, 27.6%; in the assay with OVCAR-8 ovarian, 30.5%; with OVCAR-5 ovarian it was 59.7%; in the assay with OVCAR-4 ovarian, 53.9%; in the assay with SK-OV-3 ovarian, 47.1%. The growth was 24.5% with IGROV1 ovarian, 32% in the assay with OVCAR-3 ovarian and 73.4% in the assay with NCI/ADR-RES ovarian.

In the case of `S=C(S)OCN1CCOCC1`, the growth in the assay on SR leukemia is 65.2%; in the assay with RPMI-8226 leukemia, 100%; with OVCAR-8 ovarian, 88%; in the assay with OVCAR-5 ovarian it was 97.6%; with OVCAR-4 ovarian, 56.5%; in the assay with SK-OV-3 ovarian, 98.9%. For the same molecule, the growth with IGROV1 ovarian was 56.5%; in the assay on OVCAR-3 ovarian, 118%; in the assay on NCI/ADR-RES ovarian it was 96.2%.

As to `O=[N+]([O-])C=C(c1ccccc1)c1ccccc1`, the growth in the assay with SR leukemia was 22.8%; in the assay on RPMI-8226 leukemia, 64.5%; in the assay on OVCAR-8 ovarian, 92.5%; in the assay on OVCAR-5 ovarian it was 83.2%; with OVCAR-4 ovarian, 79.5%; in the assay on SK-OV-3 ovarian it was 78%. The growth is 86.5% with IGROV1 ovarian, 90.1% with OVCAR-3 ovarian and 75.5% in the assay with NCI/ADR-RES ovarian.

As for `CC1(O)CCCCCC1`, the growth was 92.5% in the assay on SR leukemia; 102% with RPMI-8226 leukemia; 102% in the assay on OVCAR-8 ovarian; 105% in the assay on OVCAR-5 ovarian; 107% in the assay with OVCAR-4 ovarian; 103% with IGROV1 ovarian. Further, the growth with OVCAR-3 ovarian was 103%; in the assay on HS 578T breast it was 98.3%; with NCI/ADR-RES ovarian, 102%.

These data come from PubChem BioAssay (NCI).
